The list shows a part of the results. No count for the full screen is at hand.
Biological target: furin, P09958
Test: furin cleavage Z-score vs untreated control; higher = more cleavage, active = 3.5 or more, inactive = 1 or less, 8 variable residues between constant flanks
Protocol: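 Multiplexed peptide-cDNA fusion cleavage assay. 8-mer variable peptides flanked by constant Cys-Ala (N-term) and Ala-Gly-Asn-Ala-Ser-Ala-Ser-Ala (C-term) and conjugated to a cDNA oligonucleotide were bead-immobilised via the N-terminus. They were treated with purified furin at a 1:10 enzyme:substrate ratio in 50 mM HEPES pH 7.5, 1 mM CaCl2, 100 mM NaCl for 7.5, 15 or 30 min. Released cDNA was counted by next-generation sequencing, and log counts versus no-furin controls were lowess-adjusted and converted to robust Z-scores.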

Chain of furin, P09958 (P09958 whole entry): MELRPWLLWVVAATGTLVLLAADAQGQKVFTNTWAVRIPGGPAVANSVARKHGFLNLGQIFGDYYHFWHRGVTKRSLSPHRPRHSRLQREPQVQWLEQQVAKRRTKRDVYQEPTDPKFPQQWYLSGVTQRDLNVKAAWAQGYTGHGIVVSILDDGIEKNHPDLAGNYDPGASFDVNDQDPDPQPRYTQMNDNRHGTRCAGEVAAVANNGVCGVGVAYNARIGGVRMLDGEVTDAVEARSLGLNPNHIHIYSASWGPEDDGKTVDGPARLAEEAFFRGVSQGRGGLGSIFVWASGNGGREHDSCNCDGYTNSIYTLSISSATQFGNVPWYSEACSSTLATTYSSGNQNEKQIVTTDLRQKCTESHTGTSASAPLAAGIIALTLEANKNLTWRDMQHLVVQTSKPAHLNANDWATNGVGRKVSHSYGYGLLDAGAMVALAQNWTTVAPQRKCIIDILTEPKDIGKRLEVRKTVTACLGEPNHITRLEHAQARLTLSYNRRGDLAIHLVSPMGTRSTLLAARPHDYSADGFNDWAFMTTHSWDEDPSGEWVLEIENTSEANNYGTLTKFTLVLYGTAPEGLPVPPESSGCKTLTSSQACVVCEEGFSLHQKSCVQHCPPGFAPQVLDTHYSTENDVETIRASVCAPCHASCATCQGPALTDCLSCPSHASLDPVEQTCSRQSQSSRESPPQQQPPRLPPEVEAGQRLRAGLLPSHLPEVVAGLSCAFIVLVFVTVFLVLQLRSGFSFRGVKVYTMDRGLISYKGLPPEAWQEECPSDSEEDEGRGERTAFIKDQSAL

Sequence	furin cleavage Z-score (7.5 min)	furin cleavage Z-score (15 min)	furin cleavage Z-score (30 min)
CAMEECSQELAGNASASA [HC1752]	0.357 (inactive)	-0.13 (inactive)	-0.468 (inactive)
CAVGIFRAAVAGNASASA [HC749]	-0.179 (inactive)	-0.141 (inactive)	0.209 (inactive)
CAARVCSCLWAGNASASA [HC525]	-1.84 (inactive)	-1.52 (inactive)	1.13
CAEKEVPCHRAGNASASA [HC2454]	0.758 (inactive)	-0.375 (inactive)	1.43
CALLWRQEMGAGNASASA [HC1276]	1.14	0.0716 (inactive)	0.841 (inactive)
CAGIDPNIRTAGNASASA [HC797]	-1.41 (inactive)	-0.301 (inactive)	-1.74 (inactive)
CAPTGREKRPAGNASASA [FS-75]	0.811 (inactive)	0.063 (inactive)	0.807 (inactive)
CADQRPYCWHAGNASASA [HC401]	0.793 (inactive)	-0.215 (inactive)	1.33
CATLRRYKRHAGNASASA [FS-964]	11.2 (active)	10.9 (active)	8.76 (active)
CALLRRQIRTAGNASASA [FS-1642]	6.82 (active)	8.8 (active)	8.78 (active)
CAHEGREKRHAGNASASA [FS-1630]	7.09 (active)	9.28 (active)	8.39 (active)
CAETPCHRPSAGNASASA [HC2338]	-0.427 (inactive)	-0.0389 (inactive)	1
CAEILLGPADAGNASASA [HC665]	0.796 (inactive)	-1.29 (inactive)	0.764 (inactive)
CATEMEECSQAGNASASA [HC1798]	1.39	-0.469 (inactive)	-0.647 (inactive)
CAEVVTSTWQAGNASASA [HC2262]	0.0156 (inactive)	-1.35 (inactive)	-0.305 (inactive)
CASRCRFLRSAGNASASA [FS-1086]	4.82 (active)	4.36 (active)	4.8 (active)
CAMKNRFLRSAGNASASA [FS-1645]	7.49 (active)	7.31 (active)	7.79 (active)
CAQRRRQLRSAGNASASA [FS-1254]	9.6 (active)	10.8 (active)	7.49 (active)
CANRCRMLRSAGNASASA [FS-469]	2.76	3.91 (active)	2.25
CAQRRRQRRPAGNASASA [FS-1557]	0.0891 (inactive)	-1.68 (inactive)	0.0903 (inactive)
CAEVEVPCHRAGNASASA [HC2450]	1.03	0.836 (inactive)	1.62
CACVPCHRPSAGNASASA [HC2320]	-1.73 (inactive)	2.15	-0.71 (inactive)

Sequence	furin cleavage Z-score (7.5 min)	furin cleavage Z-score (15 min)	furin cleavage Z-score (30 min)
CAGGPLTNSRAGNASASA [HC1502]	-0.097 (inactive)	1.45	0.841 (inactive)
CAENVVCCSMAGNASASA [HC2141]	-0.000681 (inactive)	-0.718 (inactive)	1.03
CAEPSRLVREAGNASASA [FS-1452]	3.98 (active)	5.86 (active)	4.45 (active)
CADREVLYREAGNASASA [HC1009]	1.17	0.738 (inactive)	0.787 (inactive)
CARCRRLVREAGNASASA [FS-3185]	8.42 (active)	9.96 (active)	8.44 (active)
CARCRRQFQEAGNASASA [FS-1887]	0.189 (inactive)	1.16	1.9
CARDSRSSGGAGNASASA [FS-2906]	-0.675 (inactive)	-1.21 (inactive)	-0.52 (inactive)
CARPKRYNSGAGNASASA [FS-2437]	0.95 (inactive)	0.51 (inactive)	1.14
CARWKRDSSGAGNASASA [FS-3176]	10.7 (active)	12 (active)	10.2 (active)
CARLVRESSGAGNASASA [FS-2999]	-0.00522 (inactive)	1.39	1.91
CARQCRSSQGAGNASASA [FS-2288]	1.61	0.149 (inactive)	1.21
CARIKRDSQGAGNASASA [FS-2338]	12.5 (active)	13.5 (active)	10.5 (active)
CAKPGIYRFVAGNASASA [HC908]	1.16	-1.32 (inactive)	2.33
CAGVVCAAILAGNASASA [HC1108]	0.833 (inactive)	1.01	1.2
CAVIDCNTCVAGNASASA [HC886]	-1.17 (inactive)	-0.722 (inactive)	-1.34 (inactive)
CAGPDQRPYCAGNASASA [HC400]	0.515 (inactive)	0.00682 (inactive)	0.075 (inactive)
CAPGRRRRRTAGNASASA [FS-1381]	7.92 (active)	8.84 (active)	6.67 (active)
CAVATDALMTAGNASASA [HC878]	-0.06 (inactive)	-0.775 (inactive)	0.231 (inactive)
CARGRREARRAGNASASA [FS-2936]	6.61 (active)	7.38 (active)	6.43 (active)
CAVGRRYRRTAGNASASA [FS-387]	11.6 (active)	9.35 (active)	8.06 (active)
CAVPQRHRRTAGNASASA [FS-1432]	10.8 (active)	9.86 (active)	9.48 (active)
CAQPRRHRRPAGNASASA [FS-1250]	0.282 (inactive)	1.35	0.113 (inactive)
